Experiment [1] in a line: NCI Yeast Anticancer Drug Screen. Data for the rad50 strain (AID 155).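 Also: 0% = growth of vehicle-only cultures of the same strain.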 Particulars: S. cerevisiae rad50 strain growth inhibition; at 50.0 µM; hits give high values. In a few lines:
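Yeast carrying a defined DNA repair defect were exposed to test compounds, and growth was compared with vehicle-treated controls to give percent inhibition.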

A short description of experiment [2]: NCI Yeast Anticancer Drug Screen. Data for the mec2-1 strain (AID 157). To be noted: S. cerevisiae mec2-1 strain, at 50.0 µM, hits give high values. The method, boiled down:
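Using mec2-1 yeast: add compound, measure growth, express inhibition versus vehicle-treated cultures.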

Experiment [3] in a line: NCI Yeast Anticancer Drug Screen. Data for the sgs1 mgt1 strain (AID 161).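 Also: 0% = growth of cultures given vehicle only.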 To be noted: S. cerevisiae sgs1 mgt1 strain, at 50.0 µM, hits give high values. The method, boiled down:
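Growth of a repair-deficient yeast mutant was monitored after compound treatment and expressed as inhibition relative to vehicle-treated cultures.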

Experiment [4] in a line: NCI Yeast Anticancer Drug Screen. Data for the cln2 rad14 strain (AID 165).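 Also: 0% = growth equal to vehicle treated cultures.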 Particulars: S. cerevisiae cln2 rad14 strain, at 50.0 µM, hits give high values. The method, boiled down: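 Yeast strain cln2 rad14, bearing defects in cell cycle control and DNA repair, serves as the test system; values reflect growth inhibition compared with vehicle.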
Experiment [5] is described as follows: NCI Yeast Anticancer Drug Screen. Data for the bub3 strain (AID 167). To be noted: S. cerevisiae bub3 mutant strain, at 50.0 µM, hits give high values. In a few lines: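 Compounds were applied to a genetically altered yeast strain carrying a cell-cycle control defect. Growth inhibition was scored against vehicle-treated controls.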
The nature of experiment [6]: NCI Yeast Anticancer Drug Screen. Data for the mlh1 rad18 strain (AID 175). To be noted: S. cerevisiae mlh1 rad18 strain growth inhibition; at 50.0 µM; hits give high values. The method, boiled down:
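Steps: expose repair-defective yeast to compound; measure growth; express inhibition against vehicle-treated controls.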

The panel holds about 79,000 compounds, 15% with a hit somewhere; the sample as a whole holds those more often. Unmarked numbers belong to inactive results. Activity calls are given as the source filed them. Rule as the data show it: active = growth inhibition above about 70%; inactive = the rest.

Take `COc1cc(/C=N\Nc2ccccc2)ccc1OC(=O)c1ccccc1`: the growth inhibition in experiment [1] is 25.1%; in experiment [2] it was 8.95%; in experiment [3], 41.4%; in experiment [4], 23.9%; in experiment [5], 11.8%.
Taken in the same sequence, the figures for `O=C(N/N=C\c1cc(Br)cc(Br)c1O)N/N=C/c1cc(Br)cc(Br)c1O` were 41.4%, 10.2%, 43%, 21.9% and 39%.
On to `O=[N+]([O-])c1ccc(Cl)c(S(=O)(=O)O)c1`, for which the growth inhibition in experiment [1] is 36.4%; in experiment [2], 21.3%; in experiment [3] it was 21.2%; in experiment [4] it was -18.9%; in experiment [5], 10.8%.
For the molecule `CCOC(=O)c1[nH]c(C)c(C(=O)O)c1C`, the growth inhibition was -4.45% in experiment [1]; -26.3% in experiment [2]; 0.2% in experiment [3]; -24.9% in experiment [4]; -23.8% in experiment [5].
In the case of `OCc1ccc(-c2ccc(-c3ccc(CO)s3)o2)s1`, the growth inhibition in experiment [1] is 31.1%; in experiment [2], 3.55%; in experiment [3], 39.9%; in experiment [4] it was 31.9%; in experiment [5], 25.3%; in experiment [6], 90.7% (active).
Take `COc1ccc(C(O)c2ccccc2)cc1` (centres undefined): the growth inhibition was 2.2% in experiment [1]; -17.4% in experiment [2]; -34.9% in experiment [3]; -50.2% in experiment [4]; -28.1% in experiment [5].
In the same order, the values of `Cc1ccc(C(=O)c2ccccc2)c(C)c1` are 8.65%, -1.75%, 0.6%, -10.4% and -2.5%.
Consider `O=S(=O)(O)CC(O)CN1CCN(CCO)CC1` (centres undefined), for which the growth inhibition in experiment [1] was -18.9%; in experiment [2], -35.8%; in experiment [3], -36.8%; in experiment [4] it was 5.45%; in experiment [5] it was -23.9%; in experiment [6], -6.3%.
In the case of `c1ccc2c(c1)Sc1ccccc1S2`, the growth inhibition in experiment [1] was -6.95%; in experiment [2], 6.8%; in experiment [3] it was 22.1%; in experiment [4] it was -19.6%; in experiment [5], -3.6%.
On to `Cc1cccc(C(=O)N(C(C)C)C(C)C)c1`, for which the growth inhibition is -0.9% in experiment [1]; -4.95% in experiment [2]; -4.25% in experiment [3]; -50.8% in experiment [4]; 26.2% in experiment [5].
Taken in the same sequence, the figures for `CC(C)=NNc1ccc([N+](=O)[O-])cc1[N+](=O)[O-]` were 35.1%, 12.8%, 8.3%, 25.4% and -5.75%.
In the same order, the values of `CC1CCCCN1C(=S)Nc1ccc(S(=O)(=O)N2CCCCC2)cc1` (centres undefined) are -18.6%, -29.2%, -5.75%, -11.2% and -19.1%.
Regarding `CCC(=O)Oc1ccc(OC)cc1`, the growth inhibition in experiment [1] was 23.1%; in experiment [2], -13.4%; in experiment [3], 2.9%; in experiment [4], 29.4%; in experiment [5] it was 3.9%; in experiment [6] it was 23.6%.
Turning to `CC[N+](C)(CC)CCO`, the growth inhibition in experiment [1] was 13.7%; in experiment [2], -3.8%; in experiment [3], 4.4%; in experiment [4] it was 10.7%; in experiment [5], 2.9%.
Taken in the same sequence, the figures for `CNc1nc(NC)c2cn[nH]c2n1` were 17.7%, 2.3%, 20.2%, -9.25% and -3.9%.
Take `C#Cc1cccc(NC(=O)c2ccc(Cl)cc2Cl)c1`: the growth inhibition in experiment [1] is 9.95%; in experiment [2] it was -9.7%; in experiment [3], 26.6%; in experiment [4], 24.2%; in experiment [5], 25%.
Regarding `O=C(OCC(O)C1OC(c2ccccc2)OC(COC(=O)c2ccccc2)C1O)c1ccccc1` (centres undefined), the growth inhibition in experiment [1] is 5.85%; in experiment [2], 4.85%; in experiment [3] it was 13.6%; in experiment [4], 16.6%; in experiment [5], 1%.
In the same order, the values of `COCCOCCCl` are 10%, -19.3%, -12.5%, -7.95% and -6.5%.
Regarding `O=C(CCl)N1CCN(C/C=C/c2ccccc2)CC1`, the growth inhibition in experiment [1] was 8.15%; in experiment [2] it was -0.05%; in experiment [3] it was 19.1%; in experiment [4] it was -3.95%; in experiment [5] it was 39.9%; in experiment [6], 28.5%.
`CC1(O)CCCCC1O` (centres undefined): the growth inhibition in experiment [1] is -8.1%; in experiment [2] it was -37.6%; in experiment [3], -8.3%; in experiment [4] it was -20.9%; in experiment [5], -13.8%.
Regarding `OC1CCCc2ccccc21` (centres undefined), the growth inhibition was 17.6% in experiment [1]; 17.4% in experiment [2]; 13.6% in experiment [3]; -17.9% in experiment [4]; 0.85% in experiment [5].
On to `Cc1cc(N)c(S(=O)(=O)O)c(N)c1`, for which the growth inhibition in experiment [1] was -31.9%; in experiment [2], 5.65%; in experiment [3] it was -4%; in experiment [4] it was -15.1%; in experiment [5] it was 11.8%.
With `S=c1sc2ccccc2n1CN1CCCCC1`, the growth inhibition is 7.7% in experiment [1]; 14.8% in experiment [2]; 45% in experiment [3]; 10.6% in experiment [4]; 25.3% in experiment [5].
Taken in the same sequence, the figures for `COc1cc2nc3cc([N+](=O)[O-])ccc3c(Cl)c2cc1OC` were -14.8%, -20.9%, -19.7%, 4.3% and -14.2%.

Source of the values: PubChem BioAssay (NCI).
